Reference: PubChem BioAssay (NCI)
The panel holds about 79,000 compounds, 15% with a hit somewhere; the sample as a whole holds those more often. Rule as the data show it: active = growth inhibition above about 70%; inactive = the rest.

Tests used:
[1] = NCI Yeast Anticancer Drug Screen. Data for the rad50 strain (AID 155);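 also: 0% = growth of vehicle-only cultures of the same strain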; conditions: S. cerevisiae rad50 strain growth inhibition; at 50.0 µM; hits give high values
Summary of the method: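 A DNA repair-deficient yeast mutant serves as the test organism; compound-induced growth inhibition is calculated against vehicle-treated cells.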

[2] = NCI Yeast Anticancer Drug Screen. Data for the mec2-1 strain (AID 157); conditions: S. cerevisiae mec2-1 strain, at 50.0 µM, hits give high values
Summary of the method: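 Strain: mec2-1 (DNA repair/cell cycle alteration). Compound exposure, then growth measured; inhibition expressed relative to vehicle.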

[3] = NCI Yeast Anticancer Drug Screen. Data for the sgs1 mgt1 strain (AID 161);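 also: 0% = growth of cultures given vehicle only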; conditions: S. cerevisiae sgs1 mgt1 strain, at 50.0 µM, hits give high values
Summary of the method: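 Genetically altered yeast, compound exposure, growth inhibition relative to vehicle.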

[4] = NCI Yeast Anticancer Drug Screen. Data for the cln2 rad14 strain (AID 165);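 also: 0% = growth equal to vehicle treated cultures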; conditions: S. cerevisiae cln2 rad14 strain, at 50.0 µM, hits give high values
Summary of the method: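 Compounds are applied to the cln2 rad14 yeast strain, and growth is then compared with that of vehicle-treated cultures to give inhibition.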

[5] = NCI Yeast Anticancer Drug Screen. Data for the bub3 strain (AID 167); conditions: S. cerevisiae bub3 mutant strain, at 50.0 µM, hits give high values
Summary of the method: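 Inhibition values come from growth of compound-treated mutant yeast normalised to vehicle-treated controls.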

[6] = NCI Yeast Anticancer Drug Screen. Data for the mlh1 rad18 strain (AID 175); conditions: S. cerevisiae mlh1 rad18 strain growth inhibition; at 50.0 µM; hits give high values
Summary of the method: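 Read-out is yeast growth inhibition, calculated against vehicle-only controls. The compound was applied to a strain engineered with DNA damage repair alterations.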

Measured: growth inhibition

CN(C)c1ccc(N=C(C#CC#Cc2ccccc2)c2ccccc2)cc1
inactive: [1] 3.85% | [2] -4% | [3] 7.55% | [4] -42.4% | [5] -19.4% | [6] 24.8%

NC(=O)NNCc1ccccc1
inactive: [1] -9.35% | [2] -0.3% | [3] -27.2% | [4] -17.4% | [5] -5.6% | [6] -53.8%

O=C(Oc1ccccc1)C(c1ccccc1)c1ccccc1
inactive: [1] -9.95% | [2] 0.7% | [3] 7.95% | [4] -59.7% | [5] 16.7% | [6] -10.5%

O=C(O)C(=O)C(c1ccccc1)c1ccccc1
inactive: [1] -0.4% | [2] 6.9% | [3] -21.1% | [4] -29.1% | [5] -22.9% | [6] -5.3%

CCN(CC)C(=O)c1cccc(C(=O)N(CC)CC)n1
inactive: [1] 11.1% | [2] 3.6% | [3] 10.2% | [4] 39.4% | [5] 21.4% | [6] 24.7%

c1ccc(COC2C3COC(O3)C(OCc3ccccc3)C2OCc2ccccc2)cc1 (stereo unspecified)
inactive: [1] 11.7% | [2] -1.7% | [3] 26.4% | [4] 3.2% | [5] 17.7% | [6] 22.4%

CC(=O)OCc1ccc(Cl)cc1Cl
inactive: [1] 3.65% | [2] -2.9% | [3] 7.25% | [4] 7.4% | [5] -33.4% | [6] -12.2%

CCC(=O)OCCCCC1CCCO1 (stereo unspecified)
inactive: [1] 9.35% | [2] 5.4% | [3] 2.25% | [4] 2.75% | [5] 12.3% | [6] 4.4%

CC(C)(C)C(=O)[CH-]C(=O)C(C)(C)C.CC(C)(C)C(=O)[CH-]C(=O)C(C)(C)C.CN(C)c1ccc([O-])cc1.CN(C)c1ccc([O-])cc1.[Ti+4]
inactive: [1] -20.8% | [2] -16.5% | [3] -12.2% | [4] 12.2% | [5] 5.4% | [6] -11.2%

O=C(c1ccc(Cl)cc1Cl)N(/N=C/C=C/c1ccccc1)c1nnc(-c2ccccc2)c(-c2ccccc2)n1
inactive: [1] -17.1% | [2] 8.8% | [3] -21.3% | [4] 32.5% | [5] 2.2% | [6] 13%

COc1ccc(N=Nc2ccc(OC)cc2C)c(C)c1
inactive: [1] 1.7% | [2] -2.3% | [3] 1.9% | [4] -4.7% | [5] 10% | [6] 7.15%

Cc1cc(Br)ccc1N=Cc1ccc(C=Nc2ccc(Br)cc2C)cc1
inactive: [1] -6.75% | [2] -17.6% | [3] -11.8% | [4] -2.5% | [5] -3.65% | [6] -0.2%

Cc1c(Br)cc(Br)c(O)c1Br
inactive: [1] 37.3% | [2] 26.9% | [3] 23.7% | [4] -29.4% | [5] 9.1% | [6] 31.1%

COc1ccc2c(c1C)OC(C)C2=O (stereo unspecified)
inactive: [1] 9.65% | [2] 5.05% | [3] -3.9% | [4] -21.1% | [5] -15.9% | [6] 0.7%

C=C[C@@H]1C(CO)=CCC2[C@H]1CCC1C(C)(C)C(=O)CC[C@]21C (stereo partly specified)
inactive: [1] -7.95% | [2] -13.4% | [3] -5.7% | [4] 2.7% | [5] 0.05% | [6] -47.1%

CC12C(=O)OC3CCC1CC32 (stereo unspecified)
inactive: [1] 10.8% | [2] 7.1% | [3] -5.85% | [4] -26.6% | [5] 6.65% | [6] 2.95%

NC(N)=N/N=C/c1c(-c2ccc(Cl)cc2)nc2n1CCS2
inactive: [1] -36.6% | [2] -51.6% | [3] -18% | [4] -10.9% | [5] -5.05% | [6] -25.2%

COc1cccc2c1[C@H]1CO[C@H]3C4C[C@H](C(=O)O)C([C@@H](C2)N13)N4C (stereo partly specified)
inactive: [1] 3.25% | [2] 4.4% | [3] 8.35% | [4] -12.1% | [5] -4.7% | [6] -2.5%

CC1(CC2(c3ccccc3)NC(=O)NC2=O)NC(=O)NC1=O (stereo unspecified)
inactive: [1] -0.55% | [2] -19.6% | [3] 0.9% | [4] 10.6% | [5] 11.8% | [6] 5.65%

CC(C)=NNC=N/C(C#N)=C(\N)C#N
inactive: [1] -14.3% | [2] -0.55% | [3] -17.5% | [4] 18% | [5] -9.6% | [6] -24.7%

CSCCCO
inactive: [1] -12.8% | [2] -20.6% | [3] 10.5% | [4] -39.1% | [5] -2.45% | [6] -7.4%

CCCCn1c2nc(=O)n(C)c(=O)c-2cc2ccccc21
inactive: [1] 29% | [2] 16.7% | [3] 22.6% | [4] -25.4% | [5] 17.8% | [6] 34.7%

COc1ccc(NC=O)c(C)c1
inactive: [1] -10.5% | [2] -38.8% | [3] -5.35% | [4] -10.3% | [5] 28.6% | [6] -29%

CC(C)CCOC(=O)C(C)(O)C(Cl)c1ccccc1 (stereo unspecified)
inactive: [1] 2.9% | [2] 2.55% | [3] -13.2% | [4] 1.35% | [5] 6.25% | [6] -6.95%

CCCCN1C(=O)CC2[C@@H]3CCc4cc(OC)ccc4C3CC[C@]2(C)C1=O (stereo partly specified)
inactive: [1] 9.05% | [2] 11.6% | [3] 16.1% | [4] 26.6% | [5] 13.8% | [6] 14.4%

COc1ccc2c(c1)c(CO)c(CO)c[n+]2[O-]
inactive: [1] 11.7% | [2] 3.1% | [3] 16% | [4] 2.75% | [5] 11.8% | [6] 6.15%

NCCCC(=O)NCCCC(=O)O
inactive: [1] 19.9% | [2] -5.75% | [3] -2.25% | [4] -15.9% | [5] -6.75% | [6] 2%

COc1ccc(-c2cc(O)cc(C)c2N)c(OC)c1OC
inactive: [1] 17.1% | [2] 14.6% | [3] 17.4% | [4] 7.9% | [5] -3.45% | [6] 17.4%

O=C1OCC/C1=C1/NC2CCCCC2NC1=O (stereo unspecified)
inactive: [1] -6.55% | [2] -16.1% | [3] 1.15% | [4] -24.6% | [5] -6.25% | [6] -14.1%

N#Cc1c(O)cc(=O)n2c1[nH]c1ccccc12
inactive: [1] -15.2% | [2] -24.3% | [3] -22% | [4] -10.3% | [5] 10.5% | [6] -4.15%

COC(=O)Cc1c(C(=O)OC)c(O)cc(O)c1C(=O)OC
inactive: [1] 5.85% | [2] 5.25% | [3] -10.2% | [4] -14.4% | [5] 12.3% | [6] -5.85%

O=S(=O)(NCCNS(=O)(=O)c1ccccc1)c1ccccc1
inactive: [1] -10.4% | [2] -13.8% | [3] 10.5% | [4] -44.5% | [5] 1.55% | [6] 4%

CC(=Nc1ccc(C)cc1)NNc1nc2ccccc2s1
inactive: [1] 15.1% | [2] -7.3% | [3] 13.2% | [4] -37.2% | [5] 17.3% | [6] 25%

CC(C)c1cccc(C(C)(C)C)n1
inactive: [1] 16.1% | [2] 30.5% | [3] -2.7% | [4] -3.65% | [5] 0.3% | [6] 11.1%

O=C(Nc1nc(C23CC4CC(CC(C4)C2)C3)cs1)c1cc2ccccc2oc1=O
inactive: [1] -1.45% | [2] -26.5% | [3] -3.45% | [4] -30.4% | [5] -23.9% | [6] -17.4%

COc1ccc(C(Cc2ccccc2Cl)N(CCO)CCO)cc1 (stereo unspecified)
inactive: [1] -7% | [2] -5.3% | [3] -9.1% | [4] -19.2% | [5] 5.5% | [6] -5.2%

O=C(O)CNC(=O)c1cccc(Cl)c1
inactive: [1] 12.4% | [2] 12.3% | [3] 14.7% | [4] 13.3% | [5] 16.9% | [6] 14.6%

CC(=S)NNC(=O)c1ccncc1
inactive: [1] -14.1% | [2] 6.05% | [3] -8.2% | [4] -1.15% | [5] -20.1% | [6] -14.9%

Cc1nc(C(=O)O)ccc1O
inactive: [1] 3.05% | [2] 16% | [3] -1.05% | [4] -3.2% | [5] 0.45% | [6] 4%

O=c1[nH]c2ccccc2nc1/C=C\NC(=S)Nc1cc(Cl)ccc1Cl
inactive: [1] -45.5% | [2] -32.1% | [3] -44.1% | [4] -14.8% | [5] -30.6% | [6] -40.1%

COC(=O)c1c2c(cc3c1CC1(C3)Cc3cc4c(c(C(=O)OC)c3C1)CCC4)CCC2
inactive: [1] 3.25% | [2] -35.6% | [3] -3.65% | [4] -0.8% | [5] -7.85% | [6] 10.3%
